Measurements reported in PubChem BioAssay AID1159580 (chemical genetic matrix, 2015).
About 2,000 (36%) of roughly 5,500 compounds were called active. Roughly 18% stayed inconclusive and do not appear here. Rule as the data show it: active = normalized growth mostly below about 0.91 (no sharp cut-off); inconclusive = no clear call, values can overlap the other calls; inactive = mostly above about 0.92. The list shows a part of the results.

Test: chemical genetic growth profiling, strain panel (AID 1159580);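 also: tested at 20 µM; growth read once vehicle control cultures reached saturation at 30 °C; 1 = growth at the plate median or of vehicle wells; lower values mean less growth of the strain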
Details: S. cerevisiae deletion strains, growth OD
[1] = locus YAL040C, strain CLN3, active compounds read low
[2] = locus YER002W, strain NOP16, active compounds read low
[3] = locus YGR078C, strain PAC10, active compounds read low
[4] = locus YNL175C, strain NOP13, active compounds read low
[5] = locus YNL197C, strain WHI3, active compounds read low
[6] = locus YNL224C, strain SQS1, active compounds read low
[7] = locus YNL322C, strain KRE1, active compounds read low
[8] = locus YOR083W, strain WHI5 (second series), active compounds read low

Measured: normalized growth

O=C1C=CC(=O)C=C1
inactive: [1] 0.986 | [2] 1 | [3] 0.912 | locus YMR263W, strain SAP30, active compounds read low 1 | locus YMR307W, strain GAS1, active compounds read low 1.04 | [4] 1.02 | [5] 1.05 | [6] 1 | [7] 0.99 | [8] 1.01 | locus YPL055C, strain LGE1, active compounds read low 0.979

CC(=O)O[C@H]1CC2(C)[C@@H](C[C@@H](O)[C@H]3[C@@]4(C)CC[C@@H](O)[C@@H](C)[C@@H]4CC[C@@]32C)C1=C(CCC=C(C)C)C(=O)O (stereo partly drawn)
inactive: [1] 1.02 | locus YCL061C, strain MRC1 (second series), active compounds read low 1.01 | locus YDR150W, strain NUM1, active compounds read low 1.02 | locus YDR363W, strain ESC2, active compounds read low 1.02 | [2] 1.04 | [3] 1.03 | [4] 1 | [5] 1 | [6] 0.974 | [7] 1.01 | [8] 0.996 | locus YPL241C, strain CIN2, active compounds read low 1.01
